High-throughput results from PubChem BioAssay.
The sample as a whole holds a higher share of hits than the screen did.
Pf Dd2 growth: blocks in vitro growth of P. falciparum Dd2. P. falciparum Dd2 growth, SYBR Green, 72 h. Potency, µM (doses to about 28.9 µM), most hits filed as inhibitors. 120,000 tested, 4.3% active. AID 1347417; active = well fitted inhibition curve with a large enough effect; note: nearly all actives have a fitted effect of over 65% in size
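Readout: SYBR Green fluorescence, 485 nm excitation, 535 nm emission, after ~16 h lysis at 37C. Before that, Dd2-infected red cells (2.5% hematocrit) grew 72 h with compound, 29 uM top final concentration.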
Of the large screens only hits and unclear results are named; the others gave an inactive call.

CCCN1CCCCC12Cc1ccccc1CN(C(=O)CCCC(=O)O)C2 (stereo not given)	none
Cc1cnn(CC(=O)N2CCc3nn(Cc4ccccc4)c(=O)n3CC2)c1	none
O=C(c1ccccc1F)N1CCC2(CC1)C(=NC1CCCC1)NC(=O)N2c1cccnc1	none
COc1cccc(CC(=O)NCC2CCCCC(=O)N2)c1 (stereo not given)	none
COc1ccc(C(=O)N2CCC3(CC2)OCC(C(=O)NCC(C)C)N3C(=O)c2ccc(C)cc2)cc1 (stereo not given)	none
CCc1n[nH]c(CC2CCN(C(=O)Cc3cccc(F)c3)CC2)n1	none
CC(=O)N1CC[C@H](c2nc3ccc(C(F)(F)F)cc3[nH]2)C1	none
CCCn1cc(-c2ccncc2)cc1C(=O)NCc1ccc(OC)cc1	none
COc1ccc(-n2ncc(C(=O)Nc3ccc4c(c3)OCO4)c2C2CCN(C(=O)OC(C)(C)C)CC2)cc1	Pf Dd2 growth 6.3µM
Cc1cccc(Cl)c1CNC(=O)c1c(C)noc1-c1ccccc1Cl	none
Cc1ccc(S(=O)(=O)N(C)CC2CCOC2)cc1F (stereo not given)	none
COCCNC(=O)N1[C@@H]2CC[C@H]1CC(NC(=O)c1ccc(F)cc1)C2 (stereo not given in full)	none
Cn1nccc1C(=O)NCCc1noc(-c2ccccc2)n1	none
Cc1ccc(NC(=O)Cn2c(=O)oc3cc(S(=O)(=O)N4CCCCC4)ccc32)c(C)c1	none
O=c1cc(N2CCOCC2)oc2c(N3CCOCC3)nccc12	none
O=C(Cc1ccc(Cl)cc1)N1CCC(n2cc(-c3nc(-c4ccccc4)no3)nn2)C1 (stereo not given)	none
CCNC(=O)N(C1CC1)C1CCOC2(CCN(C(=O)CC3CCCC3)CC2)C1 (stereo not given)	none
C#CCNC(=O)CC[C@H]1CNC(=O)[C@@H]2[C@@H](CCN2Cc2ccc(O)cc2)N1C	none
Cc1cccc(NC(=O)N2CCC(CC(=O)NCc3ccccc3)C2)c1C (stereo not given)	none
Cc1ccc(C(=O)N2CCc3nnc([C@@H]4C[C@@H](O)CN4C(C)C)n3CC2)cn1	none
CCOc1ccc(C(=O)c2cn(Cc3ccc(OC)cc3)c3cc(OC)c(OC)cc3c2=O)cc1	Pf Dd2 growth 10µM
COc1ccc(OC)c(CNCc2c(C(=O)O)n(Cc3ccccc3)c3cc(OC)ccc23)c1	none
CC(C)c1ccc(CC(=O)N2CCCc3ncc(C(=O)Nc4ccc5[nH]ccc5c4)cc32)cc1	none
CC(=O)NC1CCCN(Cc2cccc(OCCN3CCOCC3)c2)C1 (stereo not given)	none
COCCO[C@H]1C(=O)N(C2CCN(C(=O)c3ocnc3C)CC2)[C@H]1c1ccncc1	none
Cc1nc2ncnn2c(C)c1CCC(=O)N1C[C@@H](N)C[C@H]1C(=O)NC(C)C	none
O=C(C1CCCO1)N1CCN(c2nc(-c3ccncc3)nc3c2CNC3)CC1 (stereo not given)	none
COC[C@@H]1CN(C(=O)COc2ccc(Cl)cc2)C[C@H]1C(N)=O	none
Cc1cc(F)ccc1OC1CN(Cc2ccc(C#N)cc2)C1	none
CCOc1ccccc1CNC(=O)c1cccc2c1CCN2C(=O)CC	Pf Dd2 growth 10µM
COCC(=O)Nc1ccc(-c2noc([C@@H]3CCCN3Cc3cc4ccccc4o3)n2)cn1	none
O=C(NCc1cccc(F)c1)N1CCC(Oc2ncccc2C(=O)N2CCOCC2)C1 (stereo not given)	none
CN1CC(=O)N(c2ccc(Cl)cc2)Cc2c1ncnc2N1CCC(Cc2ccccc2)CC1	Pf Dd2 growth 12.6µM
c1cc(-c2ccco2)cc(-c2nc(C3CCOC3)no2)c1 (stereo not given)	Pf Dd2 growth 13µM
CS(=O)(=O)c1ncc(N(Cc2ccco2)Cc2ccco2)c(C(=O)Nc2ccccc2Br)n1	none
O=C(c1ccc2c(c1)OCO2)N1CCC2(CC1)NC(=O)N(c1cccc(F)c1)N2	none
O=c1oc2ccc(Br)cc2cc1-c1csc(-c2ccccc2)n1	none
Cc1ccc2nc(N(Cc3cccnc3)C(=O)c3ccco3)sc2c1	Pf Dd2 growth 10µM
O=C(Nc1ccc2c(c1)OCCO2)N1CCCC(Cn2cnc3cccnc32)C1 (stereo not given)	none
CC(C)(C)OC(=O)N1CCC(c2c(C(=O)NCCc3ccccc3)cnn2-c2ccc(F)cc2F)CC1	Pf Dd2 growth 5.6µM
CN(CC1CCOC1)S(=O)(=O)c1ccccc1Br (stereo not given)	none
COC(=O)CC1c2cc(OC)c(OC)cc2CCN1C(=O)Nc1ccc(C)cc1Cl (stereo not given)	none
CC(C)CCNC(=O)Cn1nc(N2CCN(c3ccccc3)CC2)ccc1=O	none
CCCC(=O)NC(C)C(=O)N1CCN(c2ccccn2)CC1 (stereo not given)	none
Cc1cccc(CN2CCCCCNC(=O)[C@@H]3CCC[C@@H]32)c1	none
COCCCNc1nc2c([S+](=O)([O-])c3ccc(OC)cc3)nnn2c2ccccc12	none
Clc1ccc(-c2cnc3n[nH]c(-c4ccccc4)c3n2)cc1	none
O=C(NC1CCCCC1)N1CCC(N2C(=O)C3(CCCCC3)C2c2ccncc2)CC1 (stereo not given)	Pf Dd2 growth 5µM
COc1ccc(CC(=O)N2C[C@H](c3nc(-c4cccnc4)no3)[C@@H](C)C2)cc1	none
CC(=O)N[C@H]1C[C@@H](c2ccc(-n3cncn3)cc2)O[C@@H](C2CCCCC2)C1	none
Cc1cccc(Cn2c(SCc3ccc(C(=O)NCc4ccccc4F)cc3)nc3ccncc32)c1	Pf Dd2 growth 11.2µM
COc1cccc(CN2CCCCCNC(=O)CC2c2ccccc2)c1OC (stereo not given)	Pf Dd2 growth 11.2µM
CC(C)(C)OC(=O)N1CCC(c2c(C(=O)Nc3ccc4c(c3)OCCO4)cnn2-c2ccc(Cl)cc2)CC1	Pf Dd2 growth 7.1µM
O=C(c1ccccc1F)N1CCC2(CC1)C(=NC1CCCCC1)NC(=O)N2c1cccnc1	none
CC(C)C1=NS(=O)(=O)c2cc(NC(=O)c3ccco3)ccc2N1c1ccccc1	none
CCCNC(=O)Cc1csc2nc(C)c(-c3cc(C)n(-c4ccc(C)cc4)n3)c(=O)n12	none
CS(=O)(=O)N1C[C@H]2CCN(Cc3cn[nH]c3-c3ccccc3)C[C@H]21	none
O=C(Cc1ccccn1)N1CCC(N2CCCCCC2=O)CC1	none
COCCN1C(=O)c2cccn2CC1CNC(=O)c1sc(C)nc1C (stereo not given)	none
O=C(COc1ccccc1)N(Cc1cccnc1)c1nc2c(F)cc(F)cc2s1	none
CCOC(=O)N1CCN(Cc2nccn2CCOC)CC1	none
COc1cc2c(=O)c(C(=O)c3ccc(C)c(C)c3)cn(Cc3ccccc3)c2cc1OC	Pf Dd2 growth 12.6µM
O=S(=O)(c1ccc2nc(Nc3cccc(F)c3)ccc2c1)N1CCCC1	none
CCCN1CCCC2(Cc3ccccc3CN(C(=O)CCCC(=O)O)C2)C1 (stereo not given)	none
O=C(NCc1ccc(F)cc1)c1nc(-c2ccccc2)c2cnccn12	Pf Dd2 growth 4µM
Cc1cccc(CNC(=O)c2oc3c(c2C)-c2nn(Cc4cccc(Cl)c4)cc2CC3)c1	none
Cc1ccc(-c2cccc(C=O)c2)cc1Cl	none
Cc1ccccc1C(=O)Nc1cccc(NC(=O)c2ccc(C(C)(C)C)cc2)c1	Pf Dd2 growth 12.6µM
O=C(c1n[nH]c2ccccc12)N1CC2CC(C1)[C@H]1CCCC(=O)N1C2 (stereo not given in full)	none
CCOc1cc2c(cc1OCC)C(CC(=O)OC)N(C(=O)Nc1cc(C)cc(C)c1)CC2 (stereo not given)	none
